# Among all 120,000 compounds or so, about 5,300 (4.4%) were called active. About 22% were inconclusive and are not listed. The call rests on the fitted dose curve; in most records, active means well fitted inhibition curve with a large enough effect; inconclusive means small, poorly fitted or top-dose-only effect; inactive means no such curve, though single readings can be large or run the other way. This excerpt belongs to a sample that is enriched for actives.
# Experiment: qHTS Primary assay for Inhibitors of Plasmodium falciparum Dd2 growth in vitro; further: nearly all actives have a fitted effect of over 65% in size;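 on activity, negative = inhibition: plate controls were DMSO vehicle for no effect and reference drug for full effect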
# Conditions: P. falciparum Dd2 growth, SYBR Green, 72 h; series mostly up to 28.9 µM; activity, negative = inhibition: at the top concentration
# Method in brief: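 Infected erythrocytes (Dd2, 0.3% parasitemia, 2.5% hematocrit final) are added to compound in RPMI-1640/Albumax II medium, grown 72 h at 37C in low oxygen, then lysed with saponin/Triton-X containing SYBR Green and read by fluorescence.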
# Potency means the concentration at half of the fitted maximal effect.
SMILES,"activity, negative = inhibition",Potency,outcome
CC(C)S(=O)(=O)c1oc(-c2ccc(F)cc2)nc1S(=O)(=O)c1ccc(F)cc1,,11.2 µM (active),
Cc1ccc(S(=O)(=O)Nc2nc3c(s2)C[C@@H]2[C@](C)(CO)[C@H](O)CC[C@@]2(C)[C@@H]3CC(=O)O)cc1,-8.19% (inactive),,
N#Cc1ccc(OCC2CN(Cc3c[nH]c4ccccc34)C(=O)c3c(ccnc3-c3ccc(OCC(=O)O)cc3)O2)cc1 (stereo unspecified),-0.811% (inactive),,
CC1=C[C@@H](CNC(=O)NC(C)C)[C@H](C(C)C)C[C@H]1Cc1nnc(-c2ccncc2)o1,-13.7% [at 44.1 µM] (inactive),,
C[C@@H]1CN(C(=O)c2ccc(-c3ccn[nH]3)cc2)CC[C@@]1(O)C1CCOCC1,-4.28% (inactive),,
CN(C)C[C@@H]1CN(C(=O)c2ccc3c(c2)OCC(=O)N3)C[C@@H]1CO,-2.97% (inactive),,
Cc1ccc(NC(=O)N2CC[C@H]3C(=O)NCCCCCN(Cc4cccnc4)[C@@H]3C2)cc1C,,8.91 µM (active),
COc1ccc(-c2[nH]nc3ncc(-c4ccccc4)nc23)c(C)c1,,,inactive [at 44.1 µM]
CCOc1ccc(CNC(=O)c2ccc3nc(CC)c(CC)nc3c2)cc1OC,16.7% (inactive),,
COc1ccc(-c2ccc3ncc(Nc4ccc(C(F)(F)F)cc4)n3n2)cn1,,,inactive [at 44.1 µM]
CC(C)CN1CCN(C2CCOC3(CCN(S(=O)(=O)c4cccs4)CC3)C2)CC1 (stereo unspecified),-11.2% (inactive),,
CCOC(=O)c1ccc(NC(=O)c2c(NCc3cccs3)sc3c2CCCC3)cc1,,10 µM (active),
CC(=O)c1ccc(NC(c2ccc(F)cc2)c2nnc(-c3ccccc3)o2)cc1 (stereo unspecified),3.29% (inactive),,
COc1ccc(NC(=O)Cn2c(=O)n(Cc3ccc(C(=O)NCc4ccccc4Cl)cc3)c(=O)c3ccccc32)cc1,,10 µM (active),
COc1ccccc1OCCNC(=O)c1cn2ccnc(-c3ccc(C)cc3)c2n1,1.02% (inactive),,
O=C(c1ccc2cc[nH]c2c1)N1CCCN(c2cc(-c3ccc(Cl)cc3)[nH]n2)CC1,-29.3% (inactive),,
COc1ccccc1CNC(=O)c1ccc(-n2c(C)cc3c2CCCC3)cc1,,11.2 µM (active),
O=C(N1CCCC(Cc2nc(C3CCOCC3)no2)C1)C1(c2ccccc2)CC1 (stereo unspecified),9.71% (inactive),,
CN1CCN(Cc2ccc(Nc3ncc(-c4cccnc4)c4c3OCC4)cc2)CC1,,10 µM (active),
CCNc1ncc(CN2CCN(c3cccc(C(F)(F)F)c3)CC2)cn1,,11.2 µM (active),
Cc1ccccc1NC(=O)CCOc1ccccc1,,,inactive
O=C(c1n[nH]c(=O)c2ccccc12)N1CC2CC(C1)[C@H]1CCCC(=O)N1C2 (stereo partly specified),,,inactive

SMILES,"activity, negative = inhibition",Potency,outcome
CCOC(=O)c1[nH]c(C)c(CCC(=O)N2CCN(c3ccccc3)CC2)c1C,,3.98 µM (active),
COc1cc2c(=O)c(S(=O)(=O)c3ccc(C(C)C)cc3)cn(Cc3ccccc3C)c2cc1OC,,8.91 µM (active),
Cc1cccc(CC(=O)N2CCC(c3noc(COCC4CC4)n3)CC2)c1,-11.1% (inactive),,
COCC1CN(C(C)=O)CC12CCN(Cc1cccc(C#N)c1)CC2 (stereo unspecified),9.9% (inactive),,
CC(C)c1noc(-c2cn(C3CCN(C(=O)c4cccc(C#N)c4)CC3)nn2)n1,-18.1% (inactive),,
COC(=O)c1scc(-c2ccccc2)c1S(=O)(=O)Nc1ccccc1,13.8% (inactive),,
O=C1NCc2ccc(-c3cc4c(ccn4Cc4cccnc4)c(C4=CCOCC4)n3)cc21,-8.48% [at 44.1 µM] (inactive),,
CCOc1ccc(NC(=O)Cn2cc(C(=O)c3ccc(C)cc3)c(=O)c3cc4c(cc32)OCCO4)cc1,13% (inactive),,
O=C(c1cnc2c(c1)N(Cc1ccccc1)CCC2)N1CC[S+](=O)([O-])CC1,-8.42% [at 44.1 µM] (inactive),,
O=c1c2cccnc2n(Cc2cccc(F)c2)c(=O)n1Cc1ccccc1Cl,,12.6 µM (active),
COc1ccc2c(CNCCc3ccccc3C)c(C(=O)O)n(Cc3ccccc3C)c2c1,54.4% [at 5.79 µM] (inactive),,
Cc1nc(N(C)C)ncc1C(=O)N[C@@H]1CCOC[C@H]1Oc1ccccn1,-2.13% (inactive),,
CCCN1CCN(C(=O)CC2CCCN(c3cnn(CCOC)c(=O)c3)C2)CC1 (stereo unspecified),53.5% (inactive),,
COCCn1nc2n(c1=O)CCN(C(=O)c1ccco1)CC2,,,inactive; activator; fitted 3.1623 uM
Cc1n[nH]c(C)c1CCC(=O)N[C@@H]1CN(S(C)(=O)=O)C[C@H]1CN(C)C,52.8% (inactive),,
O=C(N[C@@H]1CCOC[C@H]1Oc1ccccn1)c1cc(C2CC2)no1,-7.6% (inactive),,
COCC1CN(C(C)=O)CC12CCN(C(=O)NCc1cccc(OC)c1)CC2 (stereo unspecified),10.7% (inactive),,
COc1cccc(CC(=O)NC2CCN(c3cc(-c4ccccc4)[nH]n3)C2)c1 (stereo unspecified),-15.8% (inactive),,
O=C(CSc1oc(-c2ccc(F)cc2)nc1S(=O)(=O)c1ccc(Br)cc1)NC1CCCCC1,13.2% (inactive),,
Cc1cc(C[C@@H]2COC[C@@H]2NC(=O)c2ccc3nc(C)[nH]c3c2)on1,-2.41% (inactive),,
Cc1cnn(CCC(=O)N2CC(F)(F)C[C@H]2c2nnc(C)o2)c1,32.9% (inactive),,
COc1ccc(-c2noc([C@@H]3CCCN3C(=O)CCc3ccccc3)n2)cc1,,,inactive

SMILES,"activity, negative = inhibition",Potency,outcome
COC(=O)C1=C(C)N=C2SC=C(CC(=O)NCc3ccco3)N2C1c1cccc(F)c1 (stereo unspecified),,,inactive
O=C(O)c1c(CNCc2cccc(F)c2)c2ccccc2n1Cc1ccccc1,-17% (inactive),,
CCc1cc(N2CCN(CC3(O)CCCNC3)CC2)ncn1 (stereo unspecified),-2.03% (inactive),,
O=C(Cc1cccs1)N1CCCCCC1c1nc(C2CC2)no1 (stereo unspecified),,,inactive
CCN1c2cc(C(=O)Nc3ccc(F)c(C)c3)ccc2C(=O)N2CCCCC21 (stereo unspecified),-9.86% (inactive),,
CCOc1ccc(-c2cc3nc(C4CCN(C(=O)OC(C)(C)C)CC4)c(C(=O)Nc4cccc(CC)c4)cn3n2)cc1,,7.94 µM (active),
O=C(COc1ccccc1)N[C@H]1[C@H](O)[C@H](O)C[C@@H]1c1ccc(C(F)(F)F)cc1,-10.6% [at 44.1 µM] (inactive),,
Cc1ccc(NC2=C(c3ccc(C(F)(F)F)cc3)C(=O)c3ccccc32)cc1F,,0.178 µM (active),
COc1cccc(C(=O)N2CCC(Oc3ccc(C(=O)N4CCOCC4)cn3)CC2)c1,35% (inactive),,
CCn1cc(S(=O)(=O)N2CC[C@H]3C(=O)NCCCCCCN(Cc4ccncc4)[C@@H]3C2)cn1,-2.45% (inactive),,
Cc1ccc(-c2nc(C(=O)N3CCN(c4ccccn4)CC3)no2)cc1,,,inactive
COc1cccc(CNC(=O)Cn2c(C)cc3nc4n(c(=O)c32)CCCC4)c1,199% (inactive),,
COc1ccc(-c2noc(-c3cccn3CC(=O)Nc3cc(Cl)ccc3OC)n2)cc1F,,3.98 µM (active),
COc1ccc(CCNC(=O)c2ccc3c(c2)nc(C)n3-c2ccc(Br)cc2)cc1OC,-28.2% (inactive),,
COc1ccc(Cl)cc1NC(=O)c1sc2nc3c(cc2c1N)CN(C)CC3,,,inactive
Cc1nc(SCC(=O)N2CCN(c3ccccc3)CC2)[nH]c(=O)c1C,2.9% (inactive),,
CCC(CC)C(=O)NC[C@H]1O[C@H](Cc2cc(-c3ccc(F)cc3)on2)CC[C@@H]1O,,,inactive [at 44.1 µM]
O=C(CCc1ccccc1)Nc1ccc([C@@H](O)[C@H]2COCC(=O)N2Cc2ccccc2F)cc1,,11.2 µM (active),
Cc1cc(Cn2cc3c4c(cccc42)[C@H](CC(C)C)N[C@H](C(=O)N2CCCCCC2)C3)no1,-18.5% (inactive),,
CN(C)c1ccc2ncc(Nc3ccccc3F)n2n1,-14.7% [at 44.1 µM] (inactive),,
CCOc1ccc(NC(=O)c2cnn(-c3ccccc3)c2-n2cccc2)cc1,-18% (inactive),,
Cc1cccc(OCCSc2nc3ccc(NC(=O)COc4ccccc4C)cc3s2)c1,-19.9% (inactive),,

# From PubChem BioAssay AID1347417 (National Center for Advancing Translational Sciences (NCATS), 2020)
